PTAP TSG101 blk – blocks PTAP/TSG101 interaction to inhibit HIV-1 budding. Q99816. Fluorescence polarization, FITC-PTAP peptide / Tsg101 binding. Potency, µM (doses to about 115 µM), without a hit: at the highest dose activity change, negative = inhibition, hits mostly inhibitors. 340,000 tested, under 10 active. AID 493005; active = well fitted inhibition curve with a large enough effect in the main read-out, with a control signal flat, not every such curve was filed as active; inconclusive = small, poorly fitted or top-dose-only effect, or effect the other way, or a change in a side signal; inactive = no such curve, though single readings can be large or run the other way; also: % of control where 0% means no effect
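FP read-out: FITC-PTAP peptide, 50 nM final, binding Tsg101 binding domain, 10 uM final; 20 min, r.t.; 10 mM HEPES pH 7.5, 0.15 M NaCl, 0.01% Tween 20, 3 mM EDTA, 0.1 mM TCEP.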
PLK1 PBD block – PLK1 (human) polo-box domain binding inhibition. Plk1 PBD binding of FITC phosphopeptide, fluorescence polarization. Potency, µM, inactives show max response, negative = inhibition, most hits filed as inhibitors. 360,000 tested, 2.8% active; also: series mostly up to about 57 µM; % is scaled to controls: 0 for no effect and ±100 for the full control effect; nearly all actives have a fitted effect of over 65% in size
VDR inh – inhibitors of human vitamin D receptor | P11473 | VDR-SRC2-3 peptide fluorescence polarization, 2 h | Potency, µM, for inactives: max response, negative = inhibition, usual class: inhibitors | 400,000 tested, 0.93% active | AID 504847; also: % is scaled to controls: 0 for no effect and ±100 for the full control effect
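The screen uses fluorescence polarization to detect compounds that interfere with recruitment of the SRC2-3 coactivator peptide to VDR; plates are read after 2 h at room temperature.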
GCN5L2 inh – blocks human GCN5L2 histone acetyltransferase | 390,000 tested, 0.21% active | Q92830 | AID 504327 | Potency, µM (titrated, usually from 58.9 µM), inactives show top-dose activity change, negative = inhibition, actives largely listed as inhibitors | GCN5L2 HAT assay, ThioGlo1 CoA-SH fluorescence; also: % is scaled to controls: 0 for no effect and ±100 for the full control effect
Target sequence (Q92830 whole entry, looked up): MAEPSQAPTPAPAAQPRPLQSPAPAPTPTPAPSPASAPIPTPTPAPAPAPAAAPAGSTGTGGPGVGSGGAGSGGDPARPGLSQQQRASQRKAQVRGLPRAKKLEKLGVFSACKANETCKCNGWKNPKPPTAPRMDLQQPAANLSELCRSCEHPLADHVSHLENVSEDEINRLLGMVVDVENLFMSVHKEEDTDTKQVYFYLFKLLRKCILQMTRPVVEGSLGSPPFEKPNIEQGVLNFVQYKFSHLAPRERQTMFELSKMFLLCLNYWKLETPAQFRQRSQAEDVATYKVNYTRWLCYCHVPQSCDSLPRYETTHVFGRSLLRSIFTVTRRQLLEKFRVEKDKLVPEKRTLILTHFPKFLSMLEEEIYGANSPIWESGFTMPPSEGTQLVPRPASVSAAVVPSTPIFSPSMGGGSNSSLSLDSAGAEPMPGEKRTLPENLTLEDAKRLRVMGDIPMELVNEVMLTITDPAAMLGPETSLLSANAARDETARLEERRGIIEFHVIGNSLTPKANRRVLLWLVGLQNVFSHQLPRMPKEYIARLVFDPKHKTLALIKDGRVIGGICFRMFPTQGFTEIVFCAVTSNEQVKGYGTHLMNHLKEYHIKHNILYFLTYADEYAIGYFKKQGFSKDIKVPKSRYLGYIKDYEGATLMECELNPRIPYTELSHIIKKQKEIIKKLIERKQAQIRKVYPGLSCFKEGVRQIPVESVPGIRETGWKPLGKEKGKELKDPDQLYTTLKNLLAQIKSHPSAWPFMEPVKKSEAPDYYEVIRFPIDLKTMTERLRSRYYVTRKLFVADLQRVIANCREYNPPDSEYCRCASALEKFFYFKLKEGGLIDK
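Enzyme at 20nM final was mixed with library compounds for 15 min at room temperature. Peptide H3(1-25) at 75uM, acetyl-CoA at 70uM and ThioGlo1 at 50uM were then added. Plates were read immediately and after 20 min (Ex340nm/Em540nm).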
USP1 inh – USP1/UAF1 (human) deubiquitinase inhibition; O94782; recombinant USP1/UAF1, Ub-Rhodamine cleavage fluorescence; Potency, µM (highest dose often 57.1 µM), inactives show at the top dose activity change, negative = inhibition, most hits filed as inhibitors; 390,000 tested, 0.23% active; also: % is scaled to controls: 0 for no effect and ±100 for the full control effect; nearly all actives have a fitted effect of over 60% in size
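USP1/UAF1 complex at 1 nM was preincubated with compound for 15 min at room temperature, then Ub-Rho substrate (150nM final) was added. Fluorescence (480/540 nm) was read kinetically, 6 reads every 60 seconds.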
VDR inh confirm – confirmation of human vitamin D receptor inhibitors; shares compounds with VDR inh; VDR-coactivator inhibition assay, qHTS confirmation; Potency, µM, most hits filed as inhibitors; 840 tested, 89% active
VDR FP – confirmation of human VDR-coactivator binding inhibitors, fluorescein label; 840 tested, 48% active; shares compounds with VDR inh; VDR-coactivator binding, fluorescein fluorescence polarization; Potency, µM (titrated, usually from 57.1 µM), for the others: top-dose activity change, negative = inhibition, usual class: inhibitors
VDR bla reporter – confirmation of human vitamin D receptor inhibitors in reporter cells | shares compounds with VDR inh | VDR beta-lactamase reporter cells, FRET ratio; cells co-treated with VDR agonist LG190178 | Potency, µM (top dose mostly 46.1 µM), for inactives: at the top dose activity change, negative = inhibition, usual class: inhibitors | 840 tested, 23% active; also: % is scaled to controls: 0 for no effect and ±100 for the full control effect
VDR viability – cell toxicity, VDR inhibitor hit counter-screen; shares compounds with VDR inh; cytotoxicity counter-screen, cell viability, qHTS; Potency, µM (titrated, usually from 48.3 µM), inactives show at the top dose activity change, negative = cytotoxicity, usual class: cytotoxic; 840 tested, 18% active;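 also: plate controls were DMSO for no effect and high-concentration cycloheximide for full effect; nearly all actives have a fitted effect of over 75% in size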
* hit, by the source's call. In the library only some 3% were active in any assay of this set; here they are far more common. Unless noted, calls follow the shape of the dose curve; as a rule, active = well fitted curve in the direction sought with a large enough effect; inconclusive = small, poorly fitted or top-dose-only effect, or another doubt; inactive = no such curve, though single readings can be large; an effect the other way counts as inactive or inconclusive. Potency is read from the fitted curve at half-maximal effect.

Results for CN1CCN(c2ccccc2NC(=O)c2ccc(-c3ccc(Br)cc3)o2)CC1 ?
PTAP TSG101 blk: -2%; PLK1 PBD block: 0%; VDR inh: 6%; GCN5L2 inh: -10%; USP1 inh: -21%

What do the screens show for `CC1CCN(c2ccc3c(c2)S(=O)(=O)c2cccc(C(=O)NCc4cccc(F)c4)c2C3=O)CC1`?
PTAP TSG101 blk: inconclusive; PLK1 PBD block: inconclusive; VDR inh: -3%; GCN5L2 inh: inconclusive; USP1 inh: inconclusive

What do the screens show for `COc1ccc(CNC(=O)Cn2c(=O)n3nc(-c4cccc(F)c4)nc3c3ccccc32)cc1OC`?
VDR inh: 17%; GCN5L2 inh: 2%; USP1 inh: 9%

Results for CCN(CC)CCOc1ccc(-c2nc3cc(Cl)ccc3s2)cc1 ?
VDR inh: 1%; GCN5L2 inh: -3%

How did O=C1NN(c2ccccc2)C(=O)/C1=C\c1cccc(OC(=O)c2cccs2)c1 do in these assays?
PTAP TSG101 blk: -4%; PLK1 PBD block: 1.5µM*; VDR inh: 50µM*; GCN5L2 inh: -16%; USP1 inh: inconclusive; VDR inh confirm: 8.4*; VDR FP: inconclusive; VDR bla reporter: inconclusive; VDR viability: inconclusive

What do the screens show for `O=C(/C=C/c1ccc(Br)cc1)c1ccc(NC2=NCCCS2)cc1`?
PTAP TSG101 blk: 0%; PLK1 PBD block: -11%; VDR inh: 22µM*; GCN5L2 inh: -1%; USP1 inh: -14%; VDR inh confirm: 15*; VDR FP: 10µM*; VDR bla reporter: inconclusive; VDR viability: 18µM*

What do the screens show for `O=C(Cn1cc(SCc2c(F)cccc2Cl)c2ccccc21)N1CCCCCC1`?
VDR inh: 7%; GCN5L2 inh: -14%; USP1 inh: inconclusive

Results for COc1ccccc1NC(=O)C1CCN(S(=O)(=O)c2ccc3[nH]c4c(c3c2)CCCCC4)CC1 ?
VDR inh: 2%; GCN5L2 inh: 20%; USP1 inh: inconclusive

What do the screens show for `O=C(Oc1ccccc1F)c1ccc2c(=O)n3c(nc2c1)CCC3`?
PTAP TSG101 blk: -2%; PLK1 PBD block: -5%; VDR inh: -4%; GCN5L2 inh: -16%; USP1 inh: -2%

How did COC(=O)c1ccccc1NC(=O)CSc1nc2sc3c(c2c(=O)[nH]1)CCCC3 do in these assays?
VDR inh: 14µM*; GCN5L2 inh: inconclusive; USP1 inh: 14%; VDR inh confirm: inconclusive; VDR FP: 4µM*; VDR bla reporter: 3%; VDR viability: 4%

How did CS(=O)(=O)c1ccc(S(=O)CC(=O)Oc2ccc(Cl)cc2)c([N+](=O)[O-])c1 (stereo unspecified) do in these assays?
PTAP TSG101 blk: -3%; PLK1 PBD block: 3µM*; VDR inh: 3.5µM*; GCN5L2 inh: -6%; USP1 inh: -21%; VDR inh confirm: 2.5*; VDR FP: 1.6µM*; VDR bla reporter: 18µM*; VDR viability: inconclusive

How did CCOc1cc(/C=C2\CN(C)C/C(=C\c3ccc(O)c(OCC)c3)C2=O)ccc1O do in these assays?
PTAP TSG101 blk: -3%; PLK1 PBD block: -9%; VDR inh: inconclusive; GCN5L2 inh: -3%; USP1 inh: -27%; VDR inh confirm: 18*; VDR FP: inconclusive; VDR bla reporter: 2.9µM*; VDR viability: 27µM*

What do the screens show for `Cc1ccc(-c2cc(-c3ccc(F)cc3)c(C#N)c(N)n2)o1`?
PTAP TSG101 blk: -4%; PLK1 PBD block: inconclusive; VDR inh: inconclusive; GCN5L2 inh: -15%; USP1 inh: -6%

How did Cc1ccc(CNC(=O)c2ccc3c(=O)[nH]c4c(C(=O)NCC5CCCO5)sc(=S)n4c3c2)cc1 (stereo unspecified) do in these assays?
PTAP TSG101 blk: -3%; PLK1 PBD block: inconclusive; VDR inh: -16%; GCN5L2 inh: 1%; USP1 inh: -16%

How did N#Cc1c(Nc2ccc(Cl)cc2)s[nH]c1=O do in these assays?
PTAP TSG101 blk: -6%; PLK1 PBD block: inconclusive; VDR inh: 10µM*; GCN5L2 inh: -4%; USP1 inh: -12%; VDR inh confirm: 7.5*; VDR FP: inconclusive; VDR bla reporter: 2%; VDR viability: -14%

How did COc1cc(OC)c(C(=O)CCC(=O)O)cc1OC do in these assays?
PTAP TSG101 blk: 2%; PLK1 PBD block: -9%; VDR inh: -8%; GCN5L2 inh: -5%; USP1 inh: -8%

What do the screens show for `CCOC(=O)COc1ccc(Br)cc1/C=C/c1[nH]c(=O)[nH]c(=O)c1[N+](=O)[O-]`?
PTAP TSG101 blk: -14%; PLK1 PBD block: -28%; VDR inh: 14µM*; GCN5L2 inh: inconclusive; USP1 inh: -17%; VDR inh confirm: 3.8*; VDR FP: inconclusive; VDR bla reporter: -30%; VDR viability: inconclusive

Results for CCOC(=O)/C(=C\c1ccc(OC(F)F)cc1)C1=Nn2c(nnc2-c2ccc(Cl)cc2)SC1 ?
PTAP TSG101 blk: -3%; PLK1 PBD block: inconclusive; VDR inh: 16µM*; GCN5L2 inh: -12%; USP1 inh: -21%; VDR inh confirm: 6*; VDR FP: inconclusive; VDR bla reporter: 16µM*; VDR viability: 13µM*

Results for CCOC(=O)c1[nH]cc(-c2ccccc2)c1N1CCOCC1 ?
PTAP TSG101 blk: -5%; PLK1 PBD block: 5.3µM*; VDR inh: 22µM*; GCN5L2 inh: -15%; USP1 inh: -19%; VDR inh confirm: 21*; VDR FP: inconclusive; VDR bla reporter: 14%; VDR viability: inconclusive

Results for CCOc1ccc(CCNC(=O)c2cnc3sc(N4CCC(C)CC4)nn3c2=O)cc1 ?
VDR inh: 8%; GCN5L2 inh: -27%; USP1 inh: -10%

What do the screens show for `CCc1nnc(NC(=O)c2nc(S(=O)(=O)Cc3cccc(C)c3)ncc2Cl)s1`?
PTAP TSG101 blk: 2%; PLK1 PBD block: 27µM*; VDR inh: 13µM*; GCN5L2 inh: -5%; USP1 inh: -14%; VDR inh confirm: 3*; VDR FP: inconclusive; VDR bla reporter: 5.8µM*; VDR viability: inconclusive

Screens from PubChem.
